Results filed as inconclusive are left out. The source made the active and inactive calls. How the source made its calls, unless noted: active means hit-call score of the fitted dose curve at least 0.9, where 1 is the maximum; inactive means score below 0.9.

In test [1] the target is human Vitamin D Receptor (VDR), VDR (gene 7421) (UniProt P11473). Put plainly: ATG_VDR_TRANS: Attagene TRANS-FACTORIAL HepG2 Assay for human Vitamin D Receptor (VDR) (AID 2283022; active means hit-call score of the fitted dose curve at least 0.9, where 1 is the maximum). The method, boiled down:
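HepG2 cells were transiently transfected with GAL4-UAS reporter units and a chimeric VDR-Gal4 construct, then dosed for 24 hours. Reporter mRNA was quantified by RT-PCR, fluorescent labeling, HpaI digestion and capillary electrophoresis; gain of signal analysed vs DMSO.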

Test [2] can be described thus: BSK_3C_SRB: Viability Assessment in the BioMAP Diversity Plus: 3C Assay (AID 2283023).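 Further: fitted both ways against DMSO so a hit may be signal rise or drop.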 Conditions: primary human endothelial cells (HUVEC). The method, boiled down:
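Human umbilical vein endothelial cells in the 3C system, treated 24 h. Total protein measured by 0.1% sulforhodamine B staining after 10% TCA fixation, read at 560 nm; bidirectional fit versus DMSO.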

Read-out in test [3]: Matrix Metallopeptidase 1 (MMP1), MMP1 (gene 4312)
Put plainly: BSK_BE3C_MMP1: BioMAP Diversity Plus: BE3C Assay for Matrix Metallopeptidase 1 (MMP1) Biomarker Activity (AID 2283024). Conditions: primary human bronchial epithelial cells; actives raise or lower the signal. Summed up:
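ELISA measurement of MMP-1 after 24 h compound exposure of primary human bronchial epithelial cells. Changes in either direction fitted relative to DMSO; parallel SRB staining checked overt cytotoxicity.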

Read-out in test [4]: Pselectin, SELP (gene 6403)
Nature of the test: BSK_4H_Pselectin: BioMAP Diversity Plus: 4H Assay for Pselectin Biomarker Activity (AID 2283026). Particulars: primary human endothelial cells (HUVEC); actives raise or lower the signal. Summed up: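 ELISA of surface P-selectin on HUVEC, 24 h after dosing, with parallel SRB staining (0.1% after 10% TCA fixation, 560 nm) for overt cytotoxicity. Activity fitted in both directions relative to DMSO.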

A short description of test [5]: BSK_4H_SRB: Viability Assessment in the BioMAP Diversity Plus: 4H Assay (AID 2283027).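 Further: cells exposed to compound for 24 h before staining.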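 On AC50: curves fitted both ways versus DMSO so AC50 may be loss or gain.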 Particulars: primary human endothelial cells (HUVEC). The method, boiled down:
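Cytotoxicity readout: sulforhodamine B (0.1%) staining of total protein after 10% TCA fixation, measured at 560 nm in human umbilical vein endothelium at 24 h. DMSO set the baseline; fitting was bidirectional.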

Test [6] can be described thus: BSK_BE3C_SRB: Viability Assessment in the BioMAP Diversity Plus: BE3C Assay (AID 2283028).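 On AC50: fitted both ways so AC50 may mark signal gain or loss versus DMSO.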 Conditions: primary human bronchial epithelial cells. Summed up:
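Human bronchial epithelial primary cells in confluent culture, 24 h after chemical dosing; total protein by 0.1% SRB staining after 10% TCA fixation, read at 560 nm. Bidirectional fitting versus DMSO baseline.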

Read-out in test [7]: Thrombomodulin, THBD (gene 7056)
Put plainly: BSK_3C_Thrombomodulin: BioMAP Diversity Plus: 3C Assay for Thrombomodulin Biomarker Activity (AID 2283029). Conditions: primary human endothelial cells (HUVEC); actives raise or lower the signal. Summed up: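 ELISA measurement of thrombomodulin on HUVEC surface 24 h after chemical dosing; activity fitted in both directions relative to DMSO vehicle.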

Read-out in test [8]: Urokinase-type plasminogen activator receptor (uPAR), PLAUR (gene 5329)
Nature of the test: BSK_4H_uPAR: BioMAP Diversity Plus: 4H Assay for Urokinase-type plasminogen activator receptor (uPAR) Biomarker Activity (AID 2283030). Particulars: primary human endothelial cells (HUVEC); actives raise or lower the signal. The method, boiled down: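 Human umbilical vein endothelial cells in the 4H system, 24 h after chemical dosing. Cell-surface uPAR measured by ELISA, fitted in both directions versus DMSO; cytotoxicity checked by SRB total protein in parallel cultures.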

Read-out in test [9]: Vascular endothelial growth factor receptor 2 (Homo sapiens) (UniProt P35968)
Put plainly: BSK_4H_VEGFRII: BioMAP Diversity Plus: 4H Assay for Vascular endothelial growth factor receptor 2 (VEGFR2) Biomarker Activity (AID 2283031).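 On AC50: cell-surface VEGFR2 protein level quantified by ELISA.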 Conditions: primary human endothelial cells (HUVEC); actives raise or lower the signal. Summed up:
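Primary human umbilical vein endothelial cells (4H system), 24 h exposure; cell-surface VEGFR2 measured by ELISA. Bidirectional fitting versus DMSO; cytotoxicity checked in parallel by SRB total-protein staining.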

Read-out in test [10]: Human Leukocyte Antigen - DR isotype (HLADR), HLA-DRA (gene 3122)
Nature of the test: BSK_BE3C_HLADR: BioMAP Diversity Plus: BE3C Assay for Human Leukocyte Antigen - DR isotype (HLADR) Biomarker Activity (AID 2283032). Conditions: primary human bronchial epithelial cells; actives raise or lower the signal. The method, boiled down: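 Cell-surface HLA-DR ELISA readout at 24 h after dosing in the BE3C primary human lung bronchial epithelial system; gain or loss of signal against DMSO, with parallel sulforhodamine B staining of total protein for overt cytotoxicity.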

human Vitamin D Receptor (VDR), VDR (gene 7421), sequence (P11473 whole entry, looked up, the tested form may be a part): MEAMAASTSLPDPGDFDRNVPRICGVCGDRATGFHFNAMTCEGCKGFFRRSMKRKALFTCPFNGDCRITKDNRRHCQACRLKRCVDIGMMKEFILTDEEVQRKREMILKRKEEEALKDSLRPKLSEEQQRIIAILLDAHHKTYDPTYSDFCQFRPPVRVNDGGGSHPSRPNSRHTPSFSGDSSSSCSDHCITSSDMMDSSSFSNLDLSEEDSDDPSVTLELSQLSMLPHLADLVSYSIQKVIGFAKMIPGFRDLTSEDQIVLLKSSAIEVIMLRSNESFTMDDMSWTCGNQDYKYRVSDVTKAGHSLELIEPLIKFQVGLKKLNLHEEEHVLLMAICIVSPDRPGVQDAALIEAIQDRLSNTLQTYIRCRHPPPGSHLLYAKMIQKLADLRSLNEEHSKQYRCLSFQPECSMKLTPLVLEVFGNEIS

As usually defined, the AC50 is the midpoint of the concentration-response curve, whichever way the signal moves. As for `CC(C=O)Cc1ccc(C(C)(C)C)cc1` (stereo unspecified), the molecule was called inactive in test [1], in test [3], in test [6] and in test [7]. The AC50 in [2] is 31.2 µM (active); in test [4], 31.1 µM (active); in test [5], 30.1 µM (active); in test [8] it was 29.7 µM (active); in [9] it was 32.9 µM (active); in [10], 28.9 µM (active).

Consider `C=C(C)C(=O)OCC(CC)(COC(=O)C(=C)C)COC(=O)C(=C)C`, for which the result in test [2], in test [3], in test [4], in [6], in test [7] and in [8] was inactive. For the same molecule, the result in test [9] and in [10] was inactive. Also, the AC50 in test [5] is 9.41 µM (active).

On to `CCCCOC(=O)CCCCCCCC(=O)OCCCC`, for which the call in test [1], in [2], in test [3], in [4], in [5] and in test [6] was inactive. Further, the outcome in test [7], in test [8], in [9] and in test [10] was inactive.

Regarding `c1ccc(CCc2ccccc2)cc1`, the half-maximal activity concentration (AC50) in test [2] is 30.5 µM (active); in test [3], 20 µM (active); in [4], 35.7 µM (active); in test [5] it was 31 µM (active); in [6] it was 33.2 µM (active); in [7], 20 µM (active). The results for the half-maximal activity concentration (AC50) in test [8] and in [10] were 32.2 µM (active) and 30.3 µM (active), respectively. Besides, the outcome in test [9] was inactive.

As to `O=C1c2ccccc2C(=O)c2c(O)ccc(O)c21`, the result in [2], in [3], in test [4], in [5], in test [6] and in test [7] was inactive. Further, the result in test [9] and in test [10] was inactive. Moreover, in [8], the AC50 was 6.4 µM (active).

For the molecule `CCCCCCCCCCCCCCCC(=O)OC/C=C(C)/C=C/C=C(C)/C=C/C1=C(C)CCCC1(C)C`, the figures for the AC50 in test [2] and in test [7] were 29.5 µM (active) and 20 µM (active), respectively. In addition, the result in test [3], in [4], in test [5], in [6], in [8] and in test [9] was inactive. In addition, the outcome in [10] was inactive.

For the origin of these results see PubChem BioAssay (EPA / NIEHS).
